The values that follow come from PubChem BioAssay.

A short description of experiment [1]: compounds binding Alexa647 anti-His antibody – biochemical, small-molecule microarray, 635 nm fluorescence, artefact control for SMM control protein annotation, primary screen (AID 1128).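 Further: score merges feature fluorescence with signal-to-noise for each printed compound spot.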 The note with it: higher = more signal.
Experiment [2] relates to Human papillomavirus type 1a E7 protein (residues 1-88). In words: HPV1a E7 small-molecule binders, primary screen, biochemical, small-molecule microarray, residues 1-88, 635 nm (AID 1129). As to conditions: small-molecule microarray binding, fluorescence 635 nm; higher = more signal.
Experiment [3] concerns the target Focal adhesion kinase 1 (Homo sapiens) (UniProt Q05397). In words: PTK2 protein binding on printed compound slides – biochemical, small-molecule microarray, 635/667 nm fluorescence, BSA, DTT, primary screen (AID 1130).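 Further: composite of spot emission at 667 nm and signal to noise over triplicate slides.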 As to conditions: 635 nm fluorescence, higher = more signal.
Experiment [4] has as its system Fibrinogen (Alexa647-labelled). In words: Alexa647-fibrinogen binding to printed small molecules – biochemical, small-molecule microarray, 635/667 nm fluorescence, artefact control for SMM control-protein annotation, profiling panel (AID 1131).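 Further: z-score merges 667 nm fluorescence with per-spot signal-to-noise over triplicate slides.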 As to conditions: fibrinogen-A647 binding fluorescence, higher = more signal.
For experiment [5], the target named is Follistatin (Homo sapiens) (UniProt P19883). In words: FST protein binding to printed compounds – biochemical, small-molecule microarray, 635/667 nm fluorescence, primary screen (AID 1132). As to conditions: 635 nm fluorescence, higher = more signal.
Experiment [6] deals with Fibroblast growth factor 2 (Homo sapiens) (UniProt P09038). The experiment can be described thus: basic fibroblast growth factor binding to printed compounds – biochemical, small-molecule microarray, 635/667 nm fluorescence, primary screen (AID 1133). As to conditions: FGF2, fluorescence 635/667, higher = more signal.
Experiment [7] in a line: JC-1 mitochondrial potential readout, lung cancer cells – cell-based, A549, JC-1 fluorescence, basal, 24 h, 100 nL, profiling panel (AID 1138).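 Further: A549 lung adenocarcinoma cells under basal conditions with no added stimulus; test concentration not given here.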 As to conditions: higher = more signal.
A further experiment has as its system Lefty1. In words: Lefty1 protein binding to printed compounds – biochemical, small-molecule microarray, 635/667 nm fluorescence, primary screen (AID 1139). The note with it: fluorescence 635/667, higher = more signal.
The subject of experiment [8] is wheat germ agglutinin (Triticum aestivum), Alexa647-labelled. In words: Alexa647-WGA lectin binding to printed small molecules – biochemical, small-molecule microarray, 635/667 nm fluorescence, artefact control for SMM control-protein annotation, profiling panel (AID 1140).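 Further: score merges 667 nm feature emission with signal to noise over triplicate slides.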 As to conditions: WGA-A647 binding, 635 nm fluorescence, higher = more signal.
Experiment [9] concerns the target Luciferin 4-monooxygenase (Photinus pyralis) (UniProt P08659). The experiment can be described thus: inhibition of purified Photinus pyralis luciferase – biochemical, luminescence, purified enzyme, 2006 set, primary screen (AID 1141).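 Further: cell-free assay with purified firefly luciferase at 100 ng per well in PBS; test concentration not given here.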 The note with it: purified firefly luciferase, SteadyGlo luminescence, 30 min; higher = more signal, called active from +8 up or from −8 down.

Experiment [10] has as its system Wnt5a (protein binding on small-molecule microarray). The experiment can be described thus: small molecules binding Wnt5a protein – biophysical, small-molecule microarray, 635/667 nm fluorescence, primary screen (AID 1142).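 Further: fluorescence read at 667 nm with signal to noise per printed feature.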 The note with it: 635 nm fluorescence, higher = more signal.
The nature of experiment [11]: ATP-based viability of Huh7 replicon cells – cell-based, CellTiter-Glo luminescence, basal, 48 h, cytotoxicity control for HCV replication inhibitor project, primary screen (AID 1143).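 Further: Huh7 hepatoma cells carrying a hepatitis C replication reporter with no stimulus; test concentration not given here.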 The note with it: higher = more signal, called active from +8 up or from −8 down. (Replicon systems follow genome replication, usually without infectious particles.)
Experiment [12] can be described thus: Pseudomonas biofilm growth suppression – PAO1 strain, BacTiter-Glo luminescence, LB-PBS, primary screen (AID 1144). The note with it: P. aeruginosa PAO1 biofilm, 12 h, higher = more signal.
Experiment [13] in a line: basal CRE-LacZ reporter activity in PC12 – cell-based, unstimulated, primary screen (AID 1145). As to conditions: no forskolin, luminescence, 4.5 h, higher = more signal, called active from +8 up or from −8 down.
Experiment [14] in a line: forskolin-driven CRE-LacZ activity in PC12 – cell-based, CRE-LacZ reporter, forskolin-stimulated, primary screen (AID 1146).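 Further: PC12 cells with 6xCRE LacZ reporter stimulated by forskolin 10 µM; beta-galactosidase reporter signal reflecting CREB driven transcription.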 The note with it: luminescence, 4.5 h, higher = more signal, called active from +8 up or from −8 down.
Experiment [15] deals with Streptavidin (Streptomyces avidinii) (UniProt P22629). In words: compounds binding control protein streptavidin – biophysical, small-molecule microarray, 635/667 nm fluorescence, artefact control for SMM compound annotation, primary screen (AID 1147).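 Further: signal reflects streptavidin binding to arrayed compounds as a control protein.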 The note with it: higher = more signal.
Experiment [16] in a line: probe aInhba binding on compound microarray – biochemical, small-molecule microarray, 635/667 nm fluorescence, primary screen (AID 1148).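 Further: score merges 667nm spot fluorescence with signal-to-noise for antibody binding to printed compounds.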 The note with it: higher = more signal.
Experiment [17] has as its target Torsin-1A (Homo sapiens) (UniProt O14656). In words: TOR1A wild-type binding on microarray – cell lysate, small-molecule microarray, lysate, 635/667 nm, primary screen (AID 1149). The note with it: COS7 hTOR1A-WT lysate, 635 nm fluorescence, higher = more signal.
For experiment [18] the target is unchanged. The experiment can be described thus: torsin A mutant lysate binding on microarrays – cell lysate, small-molecule microarray, COS7 lysate, 635/667 nm fluorescence, primary screen (AID 1150).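 Further: score pools 667 nm emission and signal to noise measuring lysate protein binding.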 As to conditions: COS7 hTOR1A mutant lysate, 635 nm fluorescence, higher = more signal.
Experiment [19] has as its system Sonic hedgehog protein (Shh). In words: Sonic hedgehog microarray binding compounds – biochemical, small-molecule microarray, 635/667 nm fluorescence, primary screen (AID 1151).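 Further: Shh protein binding to compounds spotted on small-molecule microarray slides; score combines spot fluorescence intensity with signal-to-noise across triplicate slides.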 The note with it: 635 nm fluorescence, higher = more signal.

SMILES strings stand for the structures. Where “and” joins values, the source holds several entries; their conditions need not be identical. Equal entries are not always repeated. Calls of active or inactive are those of the source. Unless noted, how the calls were made is not given here.

Chain of Torsin-1A (Homo sapiens) (O14656 whole entry, looked up): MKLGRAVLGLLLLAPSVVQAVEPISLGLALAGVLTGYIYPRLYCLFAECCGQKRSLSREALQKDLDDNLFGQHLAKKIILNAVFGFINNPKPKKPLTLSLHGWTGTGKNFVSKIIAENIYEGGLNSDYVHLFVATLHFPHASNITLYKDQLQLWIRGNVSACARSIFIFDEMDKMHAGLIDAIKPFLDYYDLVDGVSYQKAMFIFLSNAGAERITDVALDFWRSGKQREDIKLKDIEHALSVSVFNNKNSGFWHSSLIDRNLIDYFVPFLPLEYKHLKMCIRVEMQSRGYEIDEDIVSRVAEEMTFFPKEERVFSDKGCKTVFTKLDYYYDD
Chain of Follistatin (Homo sapiens) (P19883 whole entry, looked up): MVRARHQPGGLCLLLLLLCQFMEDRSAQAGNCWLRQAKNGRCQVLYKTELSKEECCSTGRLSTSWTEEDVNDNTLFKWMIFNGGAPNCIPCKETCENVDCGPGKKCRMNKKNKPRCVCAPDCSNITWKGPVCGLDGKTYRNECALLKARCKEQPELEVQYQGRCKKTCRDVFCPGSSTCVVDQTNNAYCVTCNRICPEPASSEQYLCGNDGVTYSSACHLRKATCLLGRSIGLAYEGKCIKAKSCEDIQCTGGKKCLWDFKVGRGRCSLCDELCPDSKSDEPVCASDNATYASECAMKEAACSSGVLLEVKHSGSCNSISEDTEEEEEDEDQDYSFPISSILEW
Chain of Focal adhesion kinase 1 (Homo sapiens) (Q05397 whole entry, looked up): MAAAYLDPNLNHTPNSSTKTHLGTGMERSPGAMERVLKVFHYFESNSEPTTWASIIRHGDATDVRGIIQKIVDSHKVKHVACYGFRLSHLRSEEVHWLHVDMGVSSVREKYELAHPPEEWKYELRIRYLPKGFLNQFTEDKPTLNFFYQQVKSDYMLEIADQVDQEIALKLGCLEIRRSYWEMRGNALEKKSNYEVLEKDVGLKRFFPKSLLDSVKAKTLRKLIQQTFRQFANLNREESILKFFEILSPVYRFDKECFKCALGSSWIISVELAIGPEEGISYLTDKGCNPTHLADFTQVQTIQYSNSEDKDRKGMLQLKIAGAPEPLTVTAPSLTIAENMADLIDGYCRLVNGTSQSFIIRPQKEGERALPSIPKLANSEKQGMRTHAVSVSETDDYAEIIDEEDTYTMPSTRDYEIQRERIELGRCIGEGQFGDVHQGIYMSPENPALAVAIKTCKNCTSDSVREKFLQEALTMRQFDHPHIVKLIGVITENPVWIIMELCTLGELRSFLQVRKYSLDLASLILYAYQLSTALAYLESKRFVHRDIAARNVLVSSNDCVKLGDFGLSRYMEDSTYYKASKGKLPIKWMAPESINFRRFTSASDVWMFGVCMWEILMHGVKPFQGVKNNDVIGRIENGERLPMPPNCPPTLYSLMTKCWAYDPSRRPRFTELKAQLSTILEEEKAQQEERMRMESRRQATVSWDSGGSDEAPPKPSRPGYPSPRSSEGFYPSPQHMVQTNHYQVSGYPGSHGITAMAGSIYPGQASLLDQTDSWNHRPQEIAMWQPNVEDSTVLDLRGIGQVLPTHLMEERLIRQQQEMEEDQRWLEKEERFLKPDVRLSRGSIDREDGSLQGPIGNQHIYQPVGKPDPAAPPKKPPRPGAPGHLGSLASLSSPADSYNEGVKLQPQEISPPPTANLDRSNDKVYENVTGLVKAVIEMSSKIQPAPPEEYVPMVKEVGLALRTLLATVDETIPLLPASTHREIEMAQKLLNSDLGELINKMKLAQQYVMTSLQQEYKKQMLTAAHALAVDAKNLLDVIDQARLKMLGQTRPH
Chain of Streptavidin (Streptomyces avidinii) (P22629 whole entry, looked up): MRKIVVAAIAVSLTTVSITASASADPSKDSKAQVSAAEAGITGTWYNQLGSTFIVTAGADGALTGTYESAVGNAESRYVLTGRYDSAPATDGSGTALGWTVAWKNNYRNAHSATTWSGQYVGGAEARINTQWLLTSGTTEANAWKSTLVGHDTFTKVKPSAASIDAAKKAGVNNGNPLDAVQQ
Chain of Fibroblast growth factor 2 (Homo sapiens) (P09038 whole entry, looked up): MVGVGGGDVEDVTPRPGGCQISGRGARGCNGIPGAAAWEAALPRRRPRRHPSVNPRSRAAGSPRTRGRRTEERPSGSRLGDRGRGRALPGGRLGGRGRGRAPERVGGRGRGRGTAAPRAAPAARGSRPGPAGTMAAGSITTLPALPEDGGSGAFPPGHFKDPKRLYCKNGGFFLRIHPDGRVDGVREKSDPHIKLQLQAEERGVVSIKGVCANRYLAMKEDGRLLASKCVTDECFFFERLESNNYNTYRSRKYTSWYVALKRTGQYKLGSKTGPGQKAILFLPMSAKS
Chain of Luciferin 4-monooxygenase (Photinus pyralis) (P08659 whole entry, looked up): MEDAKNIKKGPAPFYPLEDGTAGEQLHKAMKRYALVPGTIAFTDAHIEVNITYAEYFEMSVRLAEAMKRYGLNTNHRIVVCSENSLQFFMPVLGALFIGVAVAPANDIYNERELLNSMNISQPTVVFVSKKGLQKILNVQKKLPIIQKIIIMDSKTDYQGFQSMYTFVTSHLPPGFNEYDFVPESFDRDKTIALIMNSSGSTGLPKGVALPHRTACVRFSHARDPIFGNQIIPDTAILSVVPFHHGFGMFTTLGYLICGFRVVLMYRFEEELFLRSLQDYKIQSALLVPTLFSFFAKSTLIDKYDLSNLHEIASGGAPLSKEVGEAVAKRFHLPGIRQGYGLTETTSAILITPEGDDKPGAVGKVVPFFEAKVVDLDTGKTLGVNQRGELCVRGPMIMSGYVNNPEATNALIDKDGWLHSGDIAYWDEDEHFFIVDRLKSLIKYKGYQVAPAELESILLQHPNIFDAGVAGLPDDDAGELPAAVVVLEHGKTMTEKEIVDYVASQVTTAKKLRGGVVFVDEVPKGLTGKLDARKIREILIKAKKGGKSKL

On to `C=CCN(C(=O)C1N(CCOCCO)C(=O)C2C(C(=O)O)C3C=CC21O3)c1ccc(OC)cc1` (stereo not given), for which the composite z-score is -0.576 and -1.3 in experiment [1]; -1.57 and -1.78 in experiment [2]; 0.748 and -0.878 in experiment [3]; -1.13 and -2.1 in [4]; -2.1 and -2.52 in [5]; -0.792 and -1.54 in experiment [6]. In addition, the composite z-score is -2.56 and -2.64 in the experiment with Lefty1; -0.937 and -1.41 in experiment [8]; -0.571 and -0.317 in experiment [10]; -1.35 and -1.27 in experiment [15]; -0.186 and -0.296 in experiment [16]; -1.81 and -2.21 in the experiment with Torsin-1A (Homo sapiens) [17]. The composite z-score is -1.91 and -1.9 with Torsin-1A (Homo sapiens) [18]; -1.31 and -0.761 in [19]. Besides, the z-score in experiment [7] was 0.154 and 0.454; in [9], -0.505 (inactive) and -0.392 (inactive); in experiment [11] it was -0.769 (inactive) and -0.89 (inactive); in experiment [12], 0.0762 (inactive) and 0.0838 (inactive); in experiment [13], 0.329 (inactive) and 0.463 (inactive); in experiment [14], 0.373 (inactive) and -0.121 (inactive).
Regarding `CCOC(=O)c1ccc(NC(=O)O[C@H]2[C@H](OC(=O)Nc3ccccc3)[C@@H](OC(=O)Nc3ccccc3)[C@@H](OC)O[C@@H]2CO)cc1`, the composite z-score in experiment [1] is 2.39 and 2.88; in experiment [2], 1.26 and 1.28; in experiment [3], 1.78 and 0.545; in experiment [4] it was 1; in experiment [5], 1.2 and 1.4; in [6] it was 0.601 and 1.59. Besides, the composite z-score was 0.88 and 1.51 in the experiment with Lefty1; 1.32 and 1.12 in experiment [8]; 0.493 and 0.437 in experiment [10]; 1.64 and 0.53 in experiment [15]; 0.333 and 0.0982 in [16]; 1.19 and 0.89 with Torsin-1A (Homo sapiens) [17]. Also, the composite z-score with Torsin-1A (Homo sapiens) [18] was 0.556 and 0.56; in [19], 0.955 and 1.97. Also, the z-score in experiment [7] was -1.02 and -1.32; in experiment [9], -0.427 (inactive) and -0.249 (inactive); in experiment [11] it was -4.44 (inactive) and -4.14 (inactive); in experiment [12], 0.0469 (inactive) and -1.32 (inactive); in [13] it was 1.55 (inactive) and -0.552 (inactive); in experiment [14] it was -1.38 (inactive) and -1.61 (inactive).
With `C=CCN(C(=O)C(c1cccs1)N(C(=O)/C=C\C(=O)O)C(C)(C)CO)C(C)(C)C` (stereo not given), the composite z-score was -0.119 and 1.08 in [1]; 0.0785 and -0.562 in experiment [2]; -0.033 and 0.193 in experiment [3]; -0.654 and 0.99 in [4]; -0.493 and -1.32 in experiment [5]; -0.454 and -0.588 in [6]. The composite z-score in the experiment with Lefty1 was -1.35 and -1.25; in experiment [8] it was -0.452 and -0.231; in [10] it was -0.291 and -0.768; in experiment [15] it was -0.689 and -1.22; in experiment [16], -0.0581 and -0.0791; with Torsin-1A (Homo sapiens) [17], -0.331 and -0.511. In addition, the composite z-score in the experiment with Torsin-1A (Homo sapiens) [18] was 0.214 and 1.51; in [19], -0.645 and -0.105. Also, the z-score in experiment [7] is 1.12 and 0.815; in experiment [9], -1.45 (inactive) and -0.975 (inactive); in experiment [11] it was -0.261 (inactive) and 0.272 (inactive); in experiment [12] it was -1.52 (inactive) and -1.38 (inactive); in [13], -0.887 (inactive) and -0.761 (inactive); in experiment [14], -0.706 (inactive) and -0.329 (inactive).
`CO[C@@H]1COC(=O)CC=C[C@H](C)[C@@H](NS(=O)(=O)c2ccc(C)cc2)COC(=O)CC=C[C@@H]1C`: the composite z-score in experiment [1] is 0.395 and -0.145; in experiment [2], 0.214 and -0.651; in [3], -0.0379 and -0.578; in [4], 0.0363 and -2.26; in [5], 0.407 and 1.42; in experiment [6] it was 1.16 and 1.17. The composite z-score is 1.32 and 0.9 in the experiment with Lefty1; 0.216 and -0.0758 in [8]; 0.123 and 0.0913 in experiment [10]; 0.167 and 0.162 in [15]; -0.159 and -0.179 in experiment [16]; 0.318 and 2.3 in the experiment with Torsin-1A (Homo sapiens) [17]. Besides, the composite z-score with Torsin-1A (Homo sapiens) [18] was 0.505 and 1.55; in [19] it was 1.43 and 2.1. Also, the z-score is 1.66 and -1.16 in experiment [7]; -0.439 (inactive) and 1.32 (inactive) in experiment [9]; -0.142 (inactive) and -0.867 (inactive) in experiment [11]; -0.675 (inactive) and -1.19 (inactive) in experiment [12]; -0.743 (inactive) and 0.42 (inactive) in experiment [13]; -0.881 (inactive) and 0.764 (inactive) in experiment [14].
As to `COC(=O)c1c2oc(c1C(=O)OC)C(=O)N[C@@H](Cc1ccccc1)Cn1cc(nn1)C1(CCCCC1)NC(=O)N[C@H](CO)CC2`, the composite z-score was 2.15 and -0.277 in experiment [1]; 1.09 and 0.558 in [2]; 0.105 and 0.0367 in [3]; 1.01 and 0.223 in experiment [4]; 1.38 and 0.484 in experiment [5]; 1.41 and 0.184 in experiment [6]. In addition, the composite z-score in the experiment on Lefty1 was 0.956 and 0.506; in experiment [8], 0.462 and -0.0588; in [10] it was 0.547 and 0.189; in [15], 0.216 and 0.517; in experiment [16], 0.271 and -0.103; in the experiment with Torsin-1A (Homo sapiens) [17], 0.212 and 0.403. Besides, the composite z-score with Torsin-1A (Homo sapiens) [18] is -0.0506 and 0.489; in experiment [19], 1.28 and 0.781. In addition, the z-score in experiment [7] was 1.53 and 3.28; in experiment [9], -1.19 (inactive) and -0.739 (inactive); in experiment [11], -0.237 (inactive) and -0.109 (inactive); in experiment [12], -1.23 (inactive) and -0.509 (inactive); in [13], 0.484 (inactive) and 3.25 (inactive); in experiment [14], -0.635 (inactive) and -0.0904 (inactive).
